HEK293 viab: counter-screen for SNCA expression inhibitors: cell viability; HEK-293-SNCA-luc viability, GF-AFC fluorescence, 24 h; Potency, µM (titrated, usually from 57.1 µM), without a hit: at the top dose activity change, negative = cytotoxicity, actives largely listed as cytotoxic; actives 0.12% (n = 150,000); AID 1671193;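 note: potency is the fitted concentration of half-maximal effect; 0% = DMSO-treated cells and -100% = medium-only wells without cells; nearly all actives have a fitted effect of over 30% in size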
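HEK-293-SNCA-luc cells (1500/well) plated 24 h, then exposed 24 h to a dilution series; GF-AFC added 30 min at 37C, fluorescence 405/540 nm; normalised to medium-only and DMSO wells, Hill fit.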
IP6K1 inhibitor: blocks human inositol hexakisphosphate kinase 1; IP6K1 kinase, ADP-Glo luminescence, 2 h; hits give low values; actives 0.81% (n = 140,000); Q92551; activity change, % (series mostly up to about 58 µM); in the data active = activity change below about -25%; note: % is set by controls: 0 for no effect and ±100 for the full control effect
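ADP-Glo luminescence measures ADP made by human IP6K1 during a 2 h RT reaction with ATP/IP6 (mix at 1.3 mM/130 uM); top library doses 57.5 and 19.1 uM final.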
SNCA expr inh: SNCA gene expression inhibition. actives 0.17% (n = 140,000). AID 1671194. HEK-293 SNCA-luciferase knock-in, luminescence, 24 h. Potency, µM (top dose mostly 57.2 µM), without a hit: top-dose activity change, negative = inhibition, hits mostly inhibitors;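 note: potency is the fitted concentration of half-maximal effect; plate controls were DMSO cells for no effect and cell-free wells for full effect; nearly all actives have a fitted effect of over 45% in size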
KDM5B inhibitor: KDM5B demethylase inhibition; KDM5B demethylase, FDH-coupled NADH fluorescence (FDH is formaldehyde dehydrogenase); Q9UGL1; actives 2.6% (n = 220,000); Potency, µM (doses to about 57.7 µM), actives largely listed as inhibitors; note: potency is the fitted concentration of half-maximal effect; 0% is about no effect; nearly all actives have a fitted effect of over 70% in size
Target sequence (Q9UGL1 whole entry, looked up): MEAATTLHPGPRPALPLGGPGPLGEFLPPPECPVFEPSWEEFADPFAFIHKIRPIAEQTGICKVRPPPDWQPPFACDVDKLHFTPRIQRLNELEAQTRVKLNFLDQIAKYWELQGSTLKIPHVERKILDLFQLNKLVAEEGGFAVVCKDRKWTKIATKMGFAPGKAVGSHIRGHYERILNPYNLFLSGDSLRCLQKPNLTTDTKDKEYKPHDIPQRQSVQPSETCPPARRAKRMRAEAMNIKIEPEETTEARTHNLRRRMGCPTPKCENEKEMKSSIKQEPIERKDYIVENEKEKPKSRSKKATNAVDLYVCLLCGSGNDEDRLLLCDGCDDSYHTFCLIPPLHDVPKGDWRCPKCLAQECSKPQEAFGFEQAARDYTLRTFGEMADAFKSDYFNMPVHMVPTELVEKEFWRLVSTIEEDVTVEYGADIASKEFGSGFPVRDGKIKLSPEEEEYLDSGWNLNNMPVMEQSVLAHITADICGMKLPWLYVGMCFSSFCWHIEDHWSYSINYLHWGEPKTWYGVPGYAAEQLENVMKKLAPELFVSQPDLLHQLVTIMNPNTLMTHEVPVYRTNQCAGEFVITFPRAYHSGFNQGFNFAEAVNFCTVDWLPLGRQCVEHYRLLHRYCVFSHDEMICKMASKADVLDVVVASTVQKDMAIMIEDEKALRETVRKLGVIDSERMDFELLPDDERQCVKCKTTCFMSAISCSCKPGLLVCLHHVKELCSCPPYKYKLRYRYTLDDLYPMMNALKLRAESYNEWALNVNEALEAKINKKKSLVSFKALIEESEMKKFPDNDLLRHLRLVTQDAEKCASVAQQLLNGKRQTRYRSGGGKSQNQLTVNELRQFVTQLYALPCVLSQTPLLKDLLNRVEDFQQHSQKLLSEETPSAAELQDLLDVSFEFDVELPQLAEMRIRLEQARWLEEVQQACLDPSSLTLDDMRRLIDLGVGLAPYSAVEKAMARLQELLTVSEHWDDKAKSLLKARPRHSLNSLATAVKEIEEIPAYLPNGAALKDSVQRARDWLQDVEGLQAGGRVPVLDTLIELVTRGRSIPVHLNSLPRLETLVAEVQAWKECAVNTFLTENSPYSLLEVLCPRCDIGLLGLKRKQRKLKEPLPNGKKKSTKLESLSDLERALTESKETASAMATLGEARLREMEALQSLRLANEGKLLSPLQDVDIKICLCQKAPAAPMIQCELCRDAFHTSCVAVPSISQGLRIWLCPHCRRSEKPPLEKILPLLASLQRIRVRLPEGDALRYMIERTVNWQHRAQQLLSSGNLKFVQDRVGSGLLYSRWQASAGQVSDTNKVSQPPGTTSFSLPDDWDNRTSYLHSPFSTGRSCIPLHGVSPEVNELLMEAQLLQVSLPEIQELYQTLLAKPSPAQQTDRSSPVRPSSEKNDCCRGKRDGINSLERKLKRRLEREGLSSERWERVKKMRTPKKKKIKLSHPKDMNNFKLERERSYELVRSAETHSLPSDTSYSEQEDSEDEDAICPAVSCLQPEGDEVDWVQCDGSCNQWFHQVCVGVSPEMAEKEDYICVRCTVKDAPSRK
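Coupled FDH/NAD⁺ fluorescence readout. KDM5BΔAP 200 nM final; compound titration, 10 min RT preincubation; substrate mix 12.5 µM H3K4me3, 25 µM 2-OG, 50 µM Fe(II), 100 µM ascorbate, 0.25 mM NAD⁺, 0.25 U/mL FDH; ΔRFU over 30 min.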
* hit, by the source's call; i = inactive; ? = inconclusive; . = no result shown; ! = a repeat was not active; [ ] = dose if it differs, or a comment. Hits are enriched below; roughly 2.8% of the tested compounds scored in any of these assays. Unless noted, calls come from the whole dose curve; as a rule, active = well fitted curve in the direction sought with a large enough effect; inconclusive = small, poorly fitted or top-dose-only effect, or another doubt; inactive = no such curve, though single readings can be large; an effect the other way counts as inactive or inconclusive.

SMILES	HEK293 viab	IP6K1 inhibitor	SNCA expr inh	KDM5B inhibitor
N#Cc1cccc(-c2ccnc(N[C@H]3CO[C@H]4[C@@H]3OC[C@@H]4NC(=O)c3cccs3)n2)c1	-0.7%[87.6 µM]	3.2	-7.3%[87.6 µM]	31.6µM*
Cc1cc(N2CCCN(c3nccc(-c4c(C)nn(C)c4C)n3)CC2)ccn1	9.9%	0.3	-29.0%	28.2µM*
CC(C)c1noc([C@@H]2C[C@@H](O)CN2Cc2cc3ccccc3o2)n1	1.8%[87.6 µM]	5.7	6.3%[87.6 µM]	39.8µM*
COCCNc1ccc2nnc(-c3ccc(OC)cn3)n2n1	-0.8%[87.6 µM]	-17.9	-6.1%[87.6 µM]	39.8µM*
COc1ccc2c(c1)C(COCc1ccc(C(=O)O)cc1)=CC(C)(C)CO2	.	-0.9	.	.
c1ccc(-c2nc3ncccc3[nH]2)nc1	11.9%[87.6 µM]	0.1	83.4%[87.6 µM]	31.6µM*!
COCC(=O)NC[C@@H]1C=C(C)[C@H](CC(=O)N2CCN(c3ccccn3)CC2)C[C@H]1C(C)C	-9.4%	13.4	-9.9%	31.6µM*
c1csc(CN2Cc3[nH]cnc3C[C@H]2c2nc(-c3ccc4ccccc4c3)no2)c1	2.8%[87.6 µM]	32.9	?	28.2µM*
COc1ccc(NC(=O)c2c(C)oc3ccn(Cc4cccc(F)c4)c(=O)c23)cc1F	-2.8%	4.9	-4.7%	i
C[C@]1(CO)[C@H]2Cc3sc(-c4ccccc4)nc3[C@@H](CC(=O)O)[C@]2(C)CC[C@H]1O	2.3%[87.6 µM]	-1.5	0.4%[87.6 µM]	31.6µM*
COCC1CN(C2CCC2)CC12CCN(C(=O)COc1ccc(F)cc1)CC2 (configuration not stated)	-20.0%	5.2	-9.6%	10µM*
COC(=O)[C@@H]1Cc2c([nH]c3ccccc23)[C@H]2C[C@@H](NCCCn3ccnc3)C[C@@H](c3ccccc3F)N21	-21.4%	10.0	-13.3%	25.1µM*
CN(C)C[C@@H]1CN(c2ccccn2)C[C@H]1NC(=O)c1ccoc1	1.3%	9.3	-0.4%	28.2µM*
COCCN1Cc2nc(-c3cc(F)cc(F)c3)ccc2OCC1=O	-5.5%[87.6 µM]	-7.3	-24.2%[87.6 µM]	i
O=C(Cc1c[nH]c2ncc(-c3ccccc3)cc12)NCc1ccncc1	1.7%[87.6 µM]	-15.0	7.2%[87.6 µM]	28.2µM*
NCCc1noc(-c2cccnc2)n1	-7.8%[12.5 µM]	23.3	38.3%	?
COc1ccc(-c2cc(N3CCCC(NC(=O)c4cccc(N(C)C)c4)C3)n[nH]2)cc1 (configuration not stated)	-18.3%	0.0	26.0%	28.2µM*
c1ccc(-c2noc(-c3cncnc3NCc3ccc4c(c3)OCO4)n2)cc1	20.5%	-18.6	52.4%	12.6µM*
COc1ncccc1-c1nccc2c(=O)cc(-c3cccnc3)oc12	-10.5%[87.6 µM]	-11.8	52.8%[87.6 µM]	35.5µM*
Cc1c(S(=O)(=O)c2cccc(Cl)c2)nnn1-c1cccc(C(F)(F)F)c1	0.6%	10.0	-2.4%	i
CCn1cc(-c2cc3c(cn2)CN(Cc2cccnc2)CCN3)cn1	-2.0%[87.6 µM]	-12.6	141.9%[87.6 µM]	31.6µM*
COc1ccc(-c2nc(C(C)C)nc3c2CCN([S+](=O)([O-])c2c(C)noc2C)CC3)cc1	-2.7%	9.1	-0.9%	i
CCCOC1CCCN(C(=O)c2ccc3nc(-c4ccc(F)cc4)cn3c2)C1 (configuration not stated)	5.0%	27.4	23.2%	28.2µM*
Cc1noc(C)c1-c1cc2c(cc(-c3ccccc3)n2C)c(-c2cnn(C)c2)n1	-20.5%[87.6 µM]	-4.1	10.9%[87.6 µM]	35.5µM*
COCCNC(=O)Cn1cc(S(=O)(=O)Cc2ccccc2F)c2ccccc21	.	.	.	i
SMILES	HEK293 viab	IP6K1 inhibitor	SNCA expr inh	KDM5B inhibitor
C=CCN(C)C(=O)[C@@H](C)C1CC[C@@]2(C)Cc3sc(NCCCC)nc3[C@@H](C)[C@@H]2[C@H]1O (some centres not stated)	-17.4%[87.6 µM]	9.3	-0.9%[87.6 µM]	35.5µM*
COc1cc2ncnc(Nc3ccc(F)c(Cl)c3)c2cc1O	-1.0%	4.1	.	.
O=C(NCc1ccc(Cl)nc1)c1cc2cccnn2n1	4.7%[87.6 µM]	4.4	-11.1%[87.6 µM]	35.5µM*
CC(Oc1ccccc1Cl)C(=O)N1CCN(CCc2ccccn2)CC1 (configuration not stated)	5.5%	-5.7	11.6%	i
Cc1cccc(N2CCN(C(=O)C3CCN(C(=O)C4CC4)CC3)CC2)n1	-0.5%	11.6	6.9%	22.4µM*
Cc1cccc(NC(=O)N2CCc3c(c4ccccc4n3C)C2)c1C	-4.4%	-7.2	-5.7%	22.4µM*
C[S+](=O)([O-])N1CCC(c2nnc3n2C(C(=O)NCc2cccnc2)CC3)CC1 (configuration not stated)	-1.9%[12.5 µM]	17.3	0.3%	.
O=C(Nc1cccc(-c2ccc(N3CCOCC3)nn2)c1)Nc1cc(F)ccc1F	?	-13.3	?	?
c1ccc(-c2noc(-c3cncnc3NCC3CCCCC3)n2)cc1	3.2%	-6.8	31.5%	28.2µM*
CC(C)C(=O)N1Cc2ccccc2CC2(CCCN(CC3CCNC3)C2)C1 (configuration not stated)	-7.4%	10.5	-6.9%	35.5µM*
O=C(CCc1ccco1)NCc1ccc(OCc2ccccn2)cc1	.	.	.	i
O=C(CCc1nc2cccnc2n1-c1ccccc1)Nc1ccc(Cl)c(Cl)c1	-29.2%	-7.4	7.08µM*	i
COCC(=O)Nc1ccc(-c2c(C(C)C)nn(-c3cccc(F)c3)c2OC(C)=O)cc1	-14.2%	1.9	5.2%	i
O=C(Cc1ccc(Cl)cc1)N1CCCN(c2cc(-c3ccccc3)[nH]n2)CC1	-10.1%	14.5	-25.8%	?
COc1ccc(-c2nccn3cc(C(=O)Nc4ccc(OC)c(OC)c4)nc23)cc1	-19.0%	-0.3	12.5%	i
CCOCC1(C)COc2ccc(C(=O)NCc3ccc(F)cc3)cc2N1 (configuration not stated)	-7.9%[87.6 µM]	9.0	6.7%[87.6 µM]	?
CC(=O)NC1CCN(c2nc3ncccc3o2)CC1	4.3%[87.6 µM]	5.9	3.8%[87.6 µM]	28.2µM*
Cc1nc(N=Nc2ccc(S(=O)(=O)O)cc2S(=O)(=O)O)c(COP(=O)(O)O)c(C=O)c1O	4.0%	.	14.7%	.
COc1ccc(CN2Cc3[nH]cnc3C[C@H]2C(=O)NCc2ccccc2)c2ccccc12	?	6.9	-28.8%[87.6 µM]	39.8µM*
O=C(NCc1ccccc1F)c1cc(Br)cn2ccnc12	-1.6%	-9.9	30.7%	22.4µM*
CCN1CCN(C(c2cccc(F)c2)c2c(O)cc(C)n(CCOC)c2=O)CC1 (configuration not stated)	6.9%	-5.0	10.0%	?
CCN(C(=O)CSc1nnc(-c2cc3occc3n2C)n1-c1ccccc1C)c1cccc(C)c1	0.3%	27.5	-13.5%	i
CCc1noc(-c2nc(-c3ccccc3F)no2)n1	2.0%	-19.8	43.2%	i
Oc1c(C(c2ccccc2)N2CCCC2)sc2nc(-c3ccco3)nn12 (configuration not stated)	-0.8%	3.0	-16.9%	i
CCN(Cc1ccccc1)C(=O)CC1C(=O)NCCN1CCc1ccccc1 (configuration not stated)	-4.1%	7.6	5.1%	?
